The supplement of paper PMC6992640
Where a name gives a salt, the structure may show the parent alone. ± gives the standard deviation of the averaged measurements.

Legend:
Assay in all cases: cell viability (% of vehicle); higher = less cytotoxic
Conditions in all cases: 10 µM; 72 h
HCI01 = test system: HCI01 (cells of a triple-negative basal-like breast cancer xenograft)
HCI03 = test system: HCI03 (cells of an ER-positive luminal breast cancer xenograft)
HCI09 = test system: HCI09 (cells of a triple-negative luminal androgen receptor type breast cancer xenograft)
HCI11 = test system: HCI11 (cells of an ER-positive luminal breast cancer xenograft)
UCD52 = test system: UCD52 (cells of a triple-negative basal-like breast cancer xenograft)
WHIM2 = test system: WHIM2 (cells of a triple-negative basal-like breast cancer xenograft)
WHIM30 = test system: WHIM30 (cells of a triple-negative basal-like breast cancer xenograft)
HCI13 = test system: HCI13 (cells of an ER-positive luminal breast cancer xenograft)
HCI16 = test system: HCI16 (cells of a triple-negative basal-like breast cancer xenograft)
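Also: PDX cells carrying CMV promoter-driven luciferase, viability read as total photon flux per second by IVIS imaging following D-luciferin, vehicle control 0.1% DMSO.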

Row | Structure (SMILES) | cell viability (HCI01) | cell viability (HCI03) | cell viability (HCI09) | cell viability (HCI11) | cell viability (UCD52) | cell viability (WHIM2) | cell viability (WHIM30) | cell viability (HCI13) | cell viability (HCI16)
1 | CC(C)[N+]1(C)C2CCC1CC(OC(=O)C(CO)c1ccccc1)C2.[Br-] (configuration not stated) [Ipratropium Bromide] | 138 ± 45 | 151 | 158 ± 79 | 108 | 148 ± 5.2 | 103 ± 15 | 180 ± 23 | – | –
2 | CC(C)c1c(C(=O)Nc2ccccc2)c(-c2ccccc2)c(-c2ccc(F)cc2)n1CCC(O)CC(O)CC(=O)[O-].CC(C)c1c(C(=O)Nc2ccccc2)c(-c2ccccc2)c(-c2ccc(F)cc2)n1CCC(O)CC(O)CC(=O)[O-].[Ca+2] (configuration not stated) [Atorvastatin Calcium] | 89.2 ± 4.2 | 138 | 89.2 ± 26 | – | 47.7 ± 2.3 | 43.7 ± 10 | 158 ± 5.3 | 95.72 ± 0.31 | 140
3 | CCCC(NC(=O)C1C2CCCC2CN1C(=O)C(NC(=O)C(NC(=O)c1cnccn1)C1CCCCC1)C(C)(C)C)C(=O)C(=O)NC1CC1 (configuration not stated) [Telaprevir (VX-950)] | 154 ± 43 | 102 | 80.2 ± 12 | – | 123 ± 6.4 | 96.2 ± 12 | 165 ± 15 | 96.4 ± 12 | 144
4 | CCc1c2c(nc3ccc(OC(=O)N4CCC(N5CCCCC5)CC4)cc13)-c1cc3c(c(=O)n1C2)COC(=O)[C@]3(O)CC [Irinotecan HCl Trihydrate] | 70.8 ± 22 | 165 | 120 ± 25 | – | 104 ± 17 | 68 ± 3.8 | 107 ± 19 | 114 ± 15 | 105
5 | CCCCC(=O)OC1(C(=O)CO)C(C)CC2C3CCC4=CC(=O)C=CC4(C)C3(F)C(O)CC21C (configuration not stated) [Betamethasone Valerate] | 120 ± 12 | 169 | 148 ± 34 | 124 | 161 ± 9.9 | 88.9 ± 29 | 194 ± 17 | – | –
6 | CC1CC2C3CC(F)C4=CC(=O)C=CC4(C)C3(F)C(O)CC2(C)C1(O)C(=O)CO (configuration not stated) [Flumethasone] | 144 ± 49 | 180 | 140 ± 56 | 145 | 166 ± 22 | 93.2 ± 12 | 163 ± 5.2 | – | –
7 | CC1CC2C(C(O)CC3(C)C2CCC3(O)C(=O)CO)C2(C)C=CC(=O)C=C12 (configuration not stated) [Methylprednisolone] | 145 ± 24 | 156 | 123 ± 34 | 136 | 154 ± 11 | 119 ± 8.1 | 194 ± 12 | – | –
8 | CCCc1nc(C(C)(C)O)c(C(=O)O)n1Cc1ccc(-c2ccccc2-c2nn[nH]n2)cc1 [Olmesartan] | 117 ± 4 | 121 | 130 ± 18 | 113 | 121 ± 15 | 91.2 ± 3.6 | 154 ± 25 | – | 136
9 | CC(C)n1c(C=CC(O)CC(O)CC(=O)[O-])c(-c2ccc(F)cc2)c2ccccc21.[Na+] (configuration not stated) [Fluvastatin Sodium] | 91.3 ± 15 | 135 | 61.2 ± 11 | – | 54.9 ± 4.7 | 59.6 ± 0.62 | 113 ± 11 | – | 135
10 | Oc1ccc(OCc2ccccc2)cc1 [Monobenzone] | 187 ± 11 | 180 | – | 157 | 167 ± 14 | 145 ± 23 | – | 181 ± 4.9 | 153
11 | CCC(=O)OC1(C(=O)CCl)C(C)CC2C3CC(F)C4=CC(=O)C=CC4(C)C3(F)C(O)CC21C (configuration not stated) [Halobetasol Propionate] | 159 ± 6.9 | 152 | 133 ± 96 | 133 | 191 ± 18 | 113 ± 9.6 | – | – | –
12 | Nc1nc2[nH][nH]nc-2c(=O)n1 [Azaguanine-8] | 158 ± 48 | 146 | 137 ± 21 | – | 102 ± 55 | 96.01 ± 0.31 | 119 ± 14 | 150 ± 9.1 | –
13 | CCc1c2c(nc3ccc(OC(=O)N4CCC(N5CCCCC5)CC4)cc13)-c1cc3c(c(=O)n1C2)COC(=O)C3(O)CC (configuration not stated) [Irinotecan] | 110 ± 6 | 133 | 174 ± 80 | – | 107 ± 6.1 | 67.4 ± 6.7 | 113 ± 8.8 | 121 ± 2.2 | 140
14 | CC1CC2C3CCC4=CC(=O)C=CC4(C)C3(Cl)C(O)CC2(C)C1(OC(=O)c1ccco1)C(=O)CCl (configuration not stated) [Mometasone furoate] | 94.8 ± 29 | 151 | 118 ± 30 | 115 | 139.5 ± 0.18 | 83.5 ± 7.3 | – | – | –
15 | O=C([O-])CC(O)CC(O)C=Cc1c(C2CC2)nc2ccccc2c1-c1ccc(F)cc1.O=C([O-])CC(O)CC(O)C=Cc1c(C2CC2)nc2ccccc2c1-c1ccc(F)cc1.[Ca+2] (configuration not stated) [Pitavastatin Calcium] | 83.9 ± 10 | 78.4 | 53.9 ± 27 | – | 50.2 ± 1.3 | 67.8 ± 23 | 93.3 ± 4.9 | 148 ± 27 | 113
16 | CC(=O)OCC(=O)C1(O)CCC2C3CCC4=CC(=O)C=CC4(C)C3C(O)CC21C (configuration not stated) [Prednisolone Acetate] | 119 ± 47 | 185 | 134 ± 37 | 123 | 152.4 ± 0.65 | 97.2 ± 1.2 | 182 ± 22 | – | –
17 | CC(=O)OCC(=O)[C@@]12OC(C)(C)O[C@@H]1C[C@H]1[C@@H]3C[C@H](F)C4=CC(=O)C=C[C@]4(C)[C@@]3(F)[C@@H](O)C[C@@]12C [Fluocinonide] | 75.9 ± 53 | 179 | 127 ± 39 | 129 | 156 ± 2.6 | 94.6 ± 31 | 175.6 ± 0.94 | – | –
18 | O=c1c(O)c(-c2ccc(O)c(O)c2)oc2cc(O)cc(O)c12 [Quercetin] | 124 ± 46 | 123 | 141 ± 4.7 | 99.2 | 102 ± 1.3 | 107.1 ± 0.64 | 128 ± 17 | – | 151
19 | CCC(=O)OCC(=O)C1(OC(=O)CC)C(C)CC2C3CCC4=CC(=O)C=CC4(C)C3(F)C(O)CC21C (configuration not stated) [Betamethasone Dipropionate] | 126 ± 23 | 138 | 150 ± 25 | 136 | 147 ± 14 | 92.3 ± 26 | – | – | –

Row | Structure (SMILES) | cell viability (HCI01) | cell viability (HCI03) | cell viability (HCI09) | cell viability (HCI11) | cell viability (UCD52) | cell viability (WHIM2) | cell viability (WHIM30) | cell viability (HCI13) | cell viability (HCI16)
20 | CN(C)Cc1c(C(=O)NCCOc2ccc(C(=O)NO)cc2)oc2ccccc12 | – | 128 | 70.8 ± 49 | 9.68 | – | 80.6 ± 8.5 | – | 56.1 ± 17 | –
21 | Cc1[nH]c2ccccc2c1CCNCc1ccc(C=CC(=O)NO)cc1 [Panobinostat (LBH589)] | – | 130 | 68.3 ± 34 | – | – | 36.5 ± 3 | – | 45 ± 8.7 | –
22 | OCC1OC(O)C(O)C(O)C1O [Dextrose (D-glucose)] | 123.4 ± 0.67 | – | 106 ± 1.3 | 125 | 88.77 ± 0.6 | 105 ± 3.9 | 153 ± 12 | 124 ± 6.9 | 110
23 | Cc1cnc(Nc2ccc(OCCN3CCCC3)cc2)nc1Nc1cccc(S(=O)(=O)NC(C)(C)C)c1 | – | 173 | 133 ± 44 | 138 | 196 ± 55 | 43.8 ± 0.93 | – | 61.6 ± 12 | 161
24 | CCN(CC)CCNC(=O)c1ccc(N)cc1.Cl [Procainamide HCl] | 110 ± 3.9 | – | 108 ± 4.1 | 95.8 | 100 ± 7.8 | 110 ± 10 | 197 ± 10 | 98 ± 2.4 | 116
25 | C[C@@H]1C\C=C/C=C\C=C/C=C\[C@H](O[C@@H]2O[C@H](C)[C@@H](O)[C@H](N)[C@@H]2O)C[C@@H]2O[C@](O)(C[C@@H](O)C[C@H]3O[C@@H]3/C=C\C(=O)O1)C[C@H](O)[C@H]2C(=O)O [Natamycin] | – | 137 | 121 ± 19 | 146 | 156 ± 48 | 103 ± 9.2 | 199 ± 34 | 144.5 ± 1.4 | –
26 | CCn1cc(C(=O)O)c(=O)c2cnc(N3CCCC3)nc21 [Piromidic Acid] | 151 ± 52 | – | 132 ± 5 | 110 | 145 ± 4.4 | – | – | 171 ± 27 | 125
27 | Cn1cnc2c(F)c(Nc3ccc(Br)cc3Cl)c(C(=O)NOCCO)cc21 [AZD6244 (Selumetinib)] | – | 83.9 | 82.9 ± 23 | 112 | 84.4 ± 13 | 79.7 ± 8.5 | – | 92.21 ± 0.79 | –
28 | CO[C@H]1C[C@@H]2CC[C@@H](C)[C@@](O)(O2)C(=O)C(=O)N2CCCC[C@H]2C(=O)O[C@H]([C@@H](C)C[C@@H]2CC[C@@H](OCCO)[C@H](OC)C2)CC(=O)[C@H](C)/C=C(\C)[C@@H](O)[C@@H](OC)C(=O)[C@H](C)C[C@H](C)/C=C/C=C/C=C/1C [Everolimus (RAD001)] | – | 69.8 | 27.5 ± 4 | 102 | 55.2 ± 9.9 | 41.9 ± 4.8 | 160 ± 35 | 54.91 ± 0.39 | 179
29 | O=c1c(-c2ccc(O)cc2)coc2cc(O)ccc12 [Daidzein] | 146 ± 37 | 155 | – | 114 | 149 ± 13 | 119 ± 7.2 | – | – | 180
30 | CCCCOc1ccc(CC(=O)NO)cc1 [Bufexamac] | 182.8 ± 1.2 | – | 140 ± 6.6 | 173 | 148 ± 29 | 112 ± 2.7 | 102 ± 3.6 | 141 ± 35 | –
31 | CN1CCN(c2ccc3c(c2)NC(=C2C(=O)N=c4cccc(F)c4=C2N)N3)CC1 [Dovitinib (TKI-258, CHIR-258)] | 92.5 ± 18 | – | 49.8 ± 24 | 79 | 125 ± 32 | 69.8 ± 20 | 104 ± 1.8 | – | –
32 | Nc1ccccc1NC(=O)c1ccc(CNC(=O)OCc2cccnc2)cc1 [Entinostat (MS-275,SNDX-275)] | – | 109 | 119 ± 130 | – | – | 75.7 ± 17 | – | 58.7 ± 7.4 | –
33 | COC1=CC(=O)C[C@@H](C)[C@]12Oc1c(Cl)c(OC)cc(OC)c1C2=O [Griseofulvin] | 127 ± 7.9 | – | 141 ± 30 | 98.7 | 136 ± 24 | 121 ± 36 | 190 ± 15 | 128 ± 5.8 | 128
34 | OCC1OC(Oc2cc(O)cc(C=Cc3ccc(O)cc3)c2)C(O)C(O)C1O (configuration not stated) [Polydatin] | 155 ± 18 | – | 113 ± 15 | 142 | – | 109 ± 35 | – | 99.9 ± 1.1 | 195
35 | CC[C@]1(O)C[C@H]2CN(CCc3c([nH]c4ccccc34)[C@@](C(=O)OC)(c3cc4c(cc3OC)N(C=O)[C@H]3[C@@](O)(C(=O)OC)C(OC(C)=O)[C@]5(CC)C=CCN6CC[C@]43C65)C2)C1.O=S(=O)(O)O (some centres not stated) [Vincristine] | – | 111 | 91.3 ± 26 | 112 | 85.1 ± 13 | 90.5 ± 12 | 153 ± 16 | 42.2 ± 2.8 | 200
36 | CC(=O)OCC(=O)C1CCC2C3CCC4=CC(=O)CCC4(C)C3CCC12C (configuration not stated) [Deoxycorticosterone acetate] | – | 132 | 95.7 ± 46 | 112 | 139 ± 19 | 140 ± 10 | 164 ± 12 | 141 ± 23 | 135
37 | O=C(O)C1=CC(=NNc2ccc(S(=O)(=O)Nc3ccccn3)cc2)C=CC1=O [Sulfasalazine] | – | 124 | 119 ± 9.1 | 137 | 100 ± 5 | 105 ± 8.7 | 181 ± 26 | 161 ± 27 | 180
